Molecules are shown by their SMILES. This is part of a sample that, as a whole, favours compounds with a hit. Of some 83,000 tested, about 20% had one in any assay.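 In brief: 96-well plates, 48 h treatment, single concentration, percent growth endpoint.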 Values without a mark were called inactive. Calls of active or inactive are those of the source. The calls were made as follows: active = growth percent below 10; inactive = the rest.

For the first experiment, the system named is NCI-H322M lung. The experiment in a line: NCI-60 one-dose screen, 48 h (100 = growth as untreated, 0 = no growth, -100 = all killed). To be noted: 10 µM unless noted.
In the case of `C=C[C@H]1CCC/C=C/[C@@H]2C[C@H](O)C[C@H]2[C@H](O)/C=C/C(=O)O1`, the growth is -7.72% (active).
Still for that read-out and setting: next, `C=CC(=O)N1CN(C(=O)C=C)CN(C(=O)C=C)C1`: 108%.
As to `CC(C)CCSc1nc(Nc2ccccc2)c(C#N)c(-c2ccc(F)cc2)n1`, the growth is 49.8%.
As for `COC(=O)c1ccc2c(c1)nc(-c1cc3ccccc3[nH]c1=O)n2-c1cc(C(C)(C)C)[nH]n1`, the growth is 77%.
On the same count and under the same terms, next, `O=C1NN(C(=O)c2ccccc2)C(c2ccc(Cl)c(Cl)c2)=C/C1=C\c1ccccc1[N+](=O)[O-]`: 27.1% [6.75 µM].
With `O=C(CCl)Nc1ccc2c(c1)C(=O)c1ccccc1C2=O`, the growth was 83.5%.
Regarding `CCOC(=O)C1C(=O)C=C(c2cc(OC)c(OC)c(OC)c2)CC1c1sc(N(C)Cc2ccccc2)nc1Cl` (centres undefined), the growth is 83.2%.
On to `N/C(=N\OC(=O)c1ccccc1)C(C(=O)NOC(=O)c1ccccc1)C1CCCCC1` (centres undefined), for which the growth is 84.7%.
For `C=C(C)[C@@H]1CC[C@]2(C(=O)O)CC[C@]3(C)[C@H](CC[C@@H]4[C@@]5(C)C[C@@H](CC#Cc6ccc(C(C)=O)s6)[C@H](O)C(C)(C)[C@@H]5CC[C@]43C)[C@@H]12`, the growth was 41.3%.
For the compound `CC(C)[C@@H]1C=C2CC[C@H]3[C@](C)(CN)CCC[C@]3(C)[C@H]2CC1`, the growth was -6.11% (active).
In the case of `COc1ccc(-c2cc(-c3cn(-c4cccc(Cl)c4)nc3-c3ccc(OC)cc3)[nH]c(=S)n2)cc1`, the growth is 95.5%.
On the same count and under the same terms, next, `CCN1CCN(Cc2ccc(NC(=O)Nc3ccc(-n4ccc5c(NC(=O)c6ccccc6)nccc54)cc3)cc2C(F)(F)F)CC1`: 80.8%.
Same read-out and setting: next, `Clc1ccc(C2=NN[C@H](c3cn(-c4ccccc4)nc3-c3ccccc3)C2)cc1`: 72.5%.
For `CC(C)CC1NC(=O)C(CC(C)C)N(CO)C1=O` (centres undefined), the growth was 95%.
Take `c1ccc(-c2ccc(-c3ccccc3)[nH]2)cc1`: the growth is 95.6%.
`C=CCN(CC#N)CC=C`: the growth is 106%.
With `COc1ccc2c(c1)sc1nc(-c3ccccc3)c(-c3cccc4ccccc34)n12`, the growth was 57.9%.
Consider `CC(C)c1nc2ccccc2n1CC(=O)N/N=C/c1cccc(O)c1`, for which the growth is 93.2%.
Consider `CCCCCCCC/C=C\CCCCCCCC(=O)OCCCCCC`, for which the growth is 111%.
On to `CCN(CC)c1ccc(/C=N/NC(=O)c2ccc(S(C)(=O)=O)cc2)c(O)c1`, for which the growth was 25%.
In the case of `CC(=O)CC(c1ccc([N+](=O)[O-])cc1)c1c(O)c2ccccc2oc1=O` (centres undefined), the growth is 98.7%.
On to `CC1CCCN(CCCCOc2ccc(-c3ccc(C#N)cc3)cc2)C1` (centres undefined), for which the growth was 99.9%.
In the case of `Cn1c(-c2ccccc2)cc(=O)n1-c1ccccc1`, the growth was 103%.
Still for that read-out and setting: next, `O=C(NCCN1CCCC1)n1cc(-c2ccncc2)c(-c2cc(O)cc(Cl)c2)n1`: 115%.
Same read-out and setting: next, `C(=Nc1ccc(-c2ccc(N=Cc3ccccc3)cc2)cc1)c1ccccc1`: 103%.

The test system of a further experiment is HOP-62 NSCLC. Described as above. Conditions: 10 µM unless noted.
With `CC(=O)O[C@H]1CC[C@]2(C)[C@H]3CC=C4[C@@H]5CC(C)(C)CC[C@]5(C(=O)OCC(COC(=O)C(Cl)Cl)(COC(=O)C(Cl)Cl)NC(=O)C(Cl)Cl)CC[C@@]4(C)[C@]3(C)CC[C@H]2C1(C)C`, the growth was 79%.
As for `Clc1ccc(Cl)c(N=Cc2ccc3c(c2)OCO3)c1`, the growth is 101%.
Turning to `CCN(CC)c1ccc2c(cc1=O)[C@@H](NC(C)=O)CCc1cc(OC)c(OC)c(OC)c1-2`, the growth was 30.9%.
Still for that read-out and setting: next, `COc1ccc(CNc2c3ccccc3nc3ccc(OC)cc23)cc1`: 34.1%; `NC(=O)c1ccc[n+](Cc2ccccc2)c1`: 127%.
For `N/N=C(\C(=N\N)c1ccccc1)c1ccccc1`, the growth was 91.7%.
For `CC1=C(O)C(=O)CC1`, the growth was 120%.
On to `CCN(CC)CCCC(C)Nc1ccnc2ccc(Oc3ccccc3)cc12` (centres undefined), for which the growth is 86.6%.
Consider `COc1cc2ncnc(Nc3ccc(S(=O)(=O)Nc4nccs4)cc3)c2cc1OCCCN1CCOCC1`, for which the growth was 93.3%.
Regarding `CC(=O)Cc1ccccn1`, the growth was 108%.
On to `CC1OC(n2c3ccccc3c3c4c(c5c6ccccc6[nH]c5c32)C(=O)N(CCN[C@H]2CCC[C@@H]2N)C4=O)CC(O)C1O` (some centres undefined), for which the growth is 30.2%.
For `O=C(C(=O)N1CCCC1)c1cn(CCCn2cc(C(=O)C(=O)N3CCCC3)c3cc(Br)ccc32)c2ccc(Br)cc12`, the growth was 56.1%.
Regarding `CCCCCCCOc1cccc(/C=C2\N=C3SCCCN3C2=O)c1`, the growth was 108%.
Consider `COc1ccc(NC(=O)c2sc3c(=O)[nH]c(C(F)(F)F)nc3c2C)cc1`, for which the growth is 107%.
In the case of `C=C[C@H]1CCC/C=C/[C@@H]2C[C@H](O)C[C@H]2[C@H](O)/C=C/C(=O)O1`, the growth is 33.3%.
Turning to `C=CC(=O)N1CN(C(=O)C=C)CN(C(=O)C=C)C1`, the growth is 88.3%.
Turning to `CC(C)CCSc1nc(Nc2ccccc2)c(C#N)c(-c2ccc(F)cc2)n1`, the growth is 56.5%.
`COC(=O)c1ccc2c(c1)nc(-c1cc3ccccc3[nH]c1=O)n2-c1cc(C(C)(C)C)[nH]n1`: the growth is 66.5%.
Consider `O=C1NN(C(=O)c2ccccc2)C(c2ccc(Cl)c(Cl)c2)=C/C1=C\c1ccccc1[N+](=O)[O-]`, for which the growth is 37.8% [6.75 µM].
Turning to `O=C(CCl)Nc1ccc2c(c1)C(=O)c1ccccc1C2=O`, the growth was 19.9%.
Regarding `CCOC(=O)C1C(=O)C=C(c2cc(OC)c(OC)c(OC)c2)CC1c1sc(N(C)Cc2ccccc2)nc1Cl` (centres undefined), the growth was 78.3%.
Take `N/C(=N\OC(=O)c1ccccc1)C(C(=O)NOC(=O)c1ccccc1)C1CCCCC1` (centres undefined): the growth is -7% (active).
As for `C=C(C)[C@@H]1CC[C@]2(C(=O)O)CC[C@]3(C)[C@H](CC[C@@H]4[C@@]5(C)C[C@@H](CC#Cc6ccc(C(C)=O)s6)[C@H](O)C(C)(C)[C@@H]5CC[C@]43C)[C@@H]12`, the growth is 50%.
With `CC(C)[C@@H]1C=C2CC[C@H]3[C@](C)(CN)CCC[C@]3(C)[C@H]2CC1`, the growth is 59.8%.
As for `COc1ccc(-c2cc(-c3cn(-c4cccc(Cl)c4)nc3-c3ccc(OC)cc3)[nH]c(=S)n2)cc1`, the growth is 99.1%.
`CCN1CCN(Cc2ccc(NC(=O)Nc3ccc(-n4ccc5c(NC(=O)c6ccccc6)nccc54)cc3)cc2C(F)(F)F)CC1`: the growth is -78.4% (active).
Still for that read-out and setting: next, `Clc1ccc(C2=NN[C@H](c3cn(-c4ccccc4)nc3-c3ccccc3)C2)cc1`: 16.1%; `CC(C)CC1NC(=O)C(CC(C)C)N(CO)C1=O` (centres undefined): 107%; `c1ccc(-c2ccc(-c3ccccc3)[nH]2)cc1`: 105%.
As to `C=CCN(CC#N)CC=C`, the growth is 98.5%.
For `COc1ccc2c(c1)sc1nc(-c3ccccc3)c(-c3cccc4ccccc34)n12`, the growth was 64.4%.
The same measure, in the same setting: next, `CC(C)c1nc2ccccc2n1CC(=O)N/N=C/c1cccc(O)c1`: 97.4%; `CCCCCCCC/C=C\CCCCCCCC(=O)OCCCCCC`: 121%; `CCN(CC)c1ccc(/C=N/NC(=O)c2ccc(S(C)(=O)=O)cc2)c(O)c1`: 12.9%.
In the case of `CC(=O)CC(c1ccc([N+](=O)[O-])cc1)c1c(O)c2ccccc2oc1=O` (centres undefined), the growth was 102%.
Regarding `CC1CCCN(CCCCOc2ccc(-c3ccc(C#N)cc3)cc2)C1` (centres undefined), the growth was 97.7%.
On to `Cn1c(-c2ccccc2)cc(=O)n1-c1ccccc1`, for which the growth is 108%.
Turning to `O=C(NCCN1CCCC1)n1cc(-c2ccncc2)c(-c2cc(O)cc(Cl)c2)n1`, the growth is 92.3%.
`C(=Nc1ccc(-c2ccc(N=Cc3ccccc3)cc2)cc1)c1ccccc1`: the growth is 101%.

The record behind these values is PubChem BioAssay (NCI).
